# Assay results taken from the supplement of paper PMC10646978.
# ± gives the standard deviation.
# Key:
# Conditions in all cases: modulator concentration 10 µM
# [1] = system: RAW-Dual (murine macrophage reporter line); assay: NF-kB reporter (SEAP) activity fold change vs agonist alone; higher = enhanced NF-kB activity
# Method in brief: (§1)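 Compound reached 10 μM final in each well by pin transfer, onto RAW-Dual murine macrophage reporter cells seeded at 50 000 per well in 384-well plates. After 1 hour at 37 °C, the cells were stimulated overnight with a PRR agonist. SEAP in the supernatant was read with QUANTI-Blue at 620 nm absorbance for NF-κB, and Lucia luciferase was read with QUANTI-Luc luminescence for IRF. Each signal was turned into fold change against the mean agonist-only control on the same plate, and two replicate plates were averaged with propagated errors.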
# [2] = system: RAW-Dual (murine macrophage reporter line); assay: IRF reporter (Lucia luciferase) activity fold change vs agonist alone; higher = enhanced IRF activity
# Method in brief: as §1
# [3] = system: RAW-Dual (murine macrophage reporter line); assay: viability score (confluency relative to resting cells, overnight) (fraction); higher = more viable, active = viable (0.7 or more)
# Method in brief: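 In 384-well plates, RAW-Dual macrophages received compound at a final 10 μM overnight. Two confluency masks were then made with IncuCyte software from IncuCyte images of all imaged wells. The viability score is defined as confluency relative to resting cells. Passing the cutoff required both masks to lie above 70% of resting cells.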
# [4] = agonist: CpG ODN 1826 0.5 ug/mL
Compound,"NF-kB reporter [1, 4]",NF-kB reporter ([1]; agonist: LPS 0.1 ug/mL),NF-kB reporter ([1]; agonist: MPLA […]),IRF reporter ([2]; agonist: 3'3'-cGAMP 10 ug/mL),IRF reporter ([2]; agonist: LPS 0.1 ug/mL),IRF reporter ([2]; agonist: MPLA […]),viability score [3]
COc1ccc(C2OCC3C(c4ccc(OC)c(OC)c4)OCC23)cc1OC (stereo unspecified),1.18 ± 0.091,1.03 ± 0.094,1.08 ± 0.11,1.11 ± 0.088,1.07 ± 0.13,1.21 ± 0.23,1.01 (active)
COc1ccc(S(=O)(=O)NNc2ccc([N+](=O)[O-])cc2[N+](=O)[O-])cc1,1.21 ± 0.07,0.864 ± 0.059,0.777 ± 0.05,0.342 ± 0.025,1.22 ± 0.19,1.34 ± 0.14,0.962 (active)
CCOC(=O)c1ccc(-c2ccc(C=C(C#N)C(=O)Nc3ccc(F)cc3)o2)cc1,0.979 ± 0.09,1.08 ± 0.063,1.05 ± 0.068,0.929 ± 0.042,1.29 ± 0.25,1.06 ± 0.14,1.01 (active)
c1cc2c3c(cccc3c1)-c1nc3ccccc3nc1-2,0.993 ± 0.17,1.09 ± 0.13,1.02 ± 0.095,0.984 ± 0.026,1.32 ± 0.15,1.59 ± 0.3,1.01 (active)
CC(C)Nc1cc(-c2c[nH]c(C(=O)N[C@H](CO)c3cccc(Cl)c3)c2)c(Cl)cn1,0.208 ± 0.012,0.0734 ± 0.0045,0.158 ± 0.01,0.677 ± 0.022,1.46 ± 0.12,0.62 ± 0.093,0.742 (active)
C#Cc1cccc(Nc2ncnc3cc(OCCOC)c(OCCOC)cc23)c1.Cl,0.511 ± 0.11,0.348 ± 0.047,0.233 ± 0.014,0.292 ± 0.03,0.143 ± 0.039,0.0986 ± 0.027,0.853 (active)
Cc1ncsc1C(=O)N1CC(OCC(F)(F)F)C1,0.974 ± 0.11,0.996 ± 0.08,1.01 ± 0.095,1.08 ± 0.11,1.01 ± 0.09,0.999 ± 0.25,1 (active)
Cc1cc(OC2CN(C(=O)Cn3nnc4ccccc43)C2)cc(=O)n1C1CC1,1.14 ± 0.08,1.05 ± 0.11,1.02 ± 0.044,0.97 ± 0.044,0.99 ± 0.07,0.973 ± 0.15,0.997 (active)
Cc1cccc(CSc2nn3c(=O)c(C)nnc3s2)c1,1.06 ± 0.086,0.937 ± 0.1,0.907 ± 0.085,0.925 ± 0.031,1.25 ± 0.2,1.26 ± 0.25,1.01 (active)
COc1ccc(N(CC(=O)NCCSCc2ccccc2)S(C)(=O)=O)cc1Cl,0.873 ± 0.15,1.06 ± 0.071,0.893 ± 0.068,0.864 ± 0.12,1.08 ± 0.1,0.85 ± 0.18,1.01 (active)
CN1CCC(=C2c3ccccc3C=Cc3ccccc32)CC1 [Prestw-103],0.516 ± 0.038,0.833 ± 0.056,1.01 ± 0.053,0.72 ± 0.067,0.905 ± 0.1,0.915 ± 0.12,0.293 (inactive)
CCOc1ccc2nc(SC(c3ccccc3)c3ccccc3)sc2c1,1.01 ± 0.17,0.967 ± 0.099,0.974 ± 0.14,1.01 ± 0.036,1.2 ± 0.18,1.04 ± 0.31,0.661 (inactive)
CNCc1cc(-c2ccccc2F)n(S(=O)(=O)c2cccnc2)c1.O=C(O)/C=C/C(=O)O,0.612 ± 0.05,1.04 ± 0.076,0.98 ± 0.021,0.931 ± 0.054,0.97 ± 0.056,0.855 ± 0.089,0.999 (active)
